M1 PAM: positive allosteric modulators of human M1 muscarinic receptor; P11229; CHO-K1 hM1, Fluo-8 calcium fluorescence, ACh EC20; 0% = ACh EC20, 100% = maximal ACh; activation, % at 3 µM; 0.088% of 360,000 active; AID 588819; in the data active means activation above about 19%, passing the limit was not always enough
Target sequence (P11229 whole entry, looked up): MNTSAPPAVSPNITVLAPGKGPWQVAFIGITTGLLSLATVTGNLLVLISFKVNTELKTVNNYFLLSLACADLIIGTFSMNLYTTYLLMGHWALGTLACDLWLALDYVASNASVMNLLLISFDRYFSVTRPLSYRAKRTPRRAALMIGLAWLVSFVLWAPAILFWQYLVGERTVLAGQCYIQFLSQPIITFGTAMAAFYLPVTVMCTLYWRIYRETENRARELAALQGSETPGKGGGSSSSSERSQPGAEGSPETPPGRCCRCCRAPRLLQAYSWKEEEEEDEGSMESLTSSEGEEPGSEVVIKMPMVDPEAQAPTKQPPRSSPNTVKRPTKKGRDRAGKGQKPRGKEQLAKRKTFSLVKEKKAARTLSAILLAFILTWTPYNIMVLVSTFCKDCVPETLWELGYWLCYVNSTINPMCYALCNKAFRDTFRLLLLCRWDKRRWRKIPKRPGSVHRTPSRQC
M1 ag: human M1 muscarinic receptor agonism; P11229; activation, % at 3 µM; CHO-K1 hM1, Fluo-8 calcium fluorescence, agonist mode; 0% DMSO, 100% acetylcholine EC100; AID 588814; 0.33% of 360,000 active;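 active means activation above the run's mean compound activation plus 3 SD, cut at about 16% in these data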;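 further: peak over basal fluorescence ratio within a 140 s kinetic read after compound addition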
CHO-K1 Ca antag: nonselective inhibitor or artifact in parental CHO-K1 cells; ATP-induced calcium, Fluo-8 fluorescence; 0.6% of 360,000 active; AID 602250; inhibition, % at 3 µM;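 active means inhibition above a per-plate cutoff, the plate's mean sample inhibition plus 3 SD, cut at about 24% in these data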;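 further: 0% = DMSO plus EC80 ATP and 100% = DMSO alone without ATP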
M1 PAM parental: counter-screen for M1 PAMs: effect in parental CHO-K1 cells | ATP EC20, Fluo-8 calcium fluorescence; 0% at ATP EC20, 100% at ATP max | activation, % at 3 µM | 0.02% of 360,000 active;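 active means activation above the run cutoff, the mean activation of all test compounds plus 3 SD, cut at about 40% in these data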;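 further: peak over basal fluorescence ratio in a 140 s read after ATP addition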
CHO-K1 Ca ag: M1 agonist counterscreen hit in parental CHO-K1 cells | Fluo-8 calcium fluorescence; scaled to maximal ATP response, vehicle zero | activation, % at 3 µM | 0.48% of 360,000 active; in the data active means activation above about 15%;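 further: untransfected CHO-K1 host cells lacking M1 receptor as counterscreen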
CHRM1 antagonist: antagonists of human M1 muscarinic receptor; inhibition, % at 3 µM; 1.3% of 360,000 active; CHO-K1 hM1, Fluo-8 calcium fluorescence, ACh EC80 antagonist;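 active means percent inhibition above its own plate's cutoff, namely the mean of that plate's compound wells plus 3 SD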;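 further: peak over basal fluorescence ratio during 140 s after agonist addition; 0% = ACh EC80 plus DMSO and 100% = DMSO alone without agonist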
An asterisk follows results filed as active; . = no result shown; ! = repeats disagree. This is a sample that favours compounds with a hit; in the whole collection about 2.3% have one here.

SMILES	M1 PAM	M1 ag	CHO-K1 Ca antag	M1 PAM parental	CHO-K1 Ca ag	CHRM1 antagonist
COc1ccc(NC(=O)CCn2c(=S)[nH]c3ccccc3c2=O)cc1Cl	12.1	-0.6	-14.4	19.2	0.0	-26.4
COc1ccc(C(=O)Nc2ccc(CN3CCCCC3)cc2)cc1	-4.5	-7.5	-10.4	-2.5	0.8	10.1
Cc1cc(C)c(C)c(OCCCCN(C)Cc2ccccc2)c1	-29.3	-6.5	-4.3	24.0	3.1	64.5*
COc1ccc(CNC(=O)CN2CCN(C(c3ccccc3)c3ccccc3)CC2)cc1	-19.4	-6.3	-4.8	-5.2	0.5	34.4*
N#CC1=C(N)SC(N)=C(C#N)C1Cc1ccccc1	-4.0	6.0	-10.4	9.3	7.4	-0.1
COc1ccc(CN2C(=O)CS/C2=N/N=C/c2cccs2)cc1	-12.3	2.1	24.9*	-12.3	10.1	35.7
Cc1cc(F)ccc1C(O)c1ncc(-c2cccc(F)c2)[nH]1 (stereo not drawn)	-1.6	1.1	-1.5	-0.7	1.1	-6.6
O=C1c2ccccc2C(=O)N1CCCc1nc2ccccc2c(=O)n1CCCn1ccnc1	8.3	-6.1	30.1*	-1.2	0.3	2.7
COCCN(CC(=O)Nc1cccc(S(=O)(=O)N2CCCC2)c1)Cc1nc2ccccc2c(=O)[nH]1	-4.5	-7.2	-11.2	11.4	0.2	6.1
CCOc1ccccc1NC(=O)C(c1ccccc1)N1CCN(CC(=O)N2CCOCC2)CC1 (stereo not drawn)	-3.0	-0.9	-2.7	-0.6	0.2	6.8
CN1C(=O)C(CC(=O)Nc2ccc(F)cc2)N(NC(=O)c2cccc(F)c2)C1=S (stereo not drawn)	-9.2	0.2	-3.8	11.7	1.9	49.5*
O=C(Cn1cc(C(=S)N2CCOCC2)c2ccccc21)N1CCOCC1	8.6	-1.8	-5.9	18.8	0.8	-27.2
CC(C)c1nc2c(c(=O)c3ccccc3n2C)c(=O)n1CCc1ccccc1	-24.8	19.6*	-6.4	14.5	20.8*	34.2
Cc1cccc(C(=O)Oc2ccc(/C=N/NC(=O)c3ccc(O)cc3)cc2)c1	-12.3	0.0	11.2	-16.3	6.3	41.5*
COCCNC(=O)CCC1CCN(Cc2ccc(-c3ccccc3)cc2)CC1	-28.0	-9.5	12.1	-6.2	-0.5	99.1*
Cn1c(Nc2ccc(Cl)cc2F)nc2cc(-c3ccccc3)sc2c1=O	1.4	1.3	4.8	2.2	-0.1	-1.9
CN1CCN(c2nc3c(c(=O)n(C)c(=O)n3C)n2Cc2ccccc2Cl)CC1	-28.2	-10.4	0.3	0.9	0.0	57.4*
Cc1cc(C)c(NN=c2c(=O)c3ccccc3c2=O)c(C)c1	-26.6	-11.0	10.6	-4.6	-0.1	34.5*
OCc1ccc(-c2cccc3nccn23)cc1	4.9	-6.0	-4.6	5.7	0.0	-11.0
Cc1ccc(SCC(=O)OCC(=O)NC(C)c2ccc(F)cc2)cc1 (stereo not drawn)	0.2	-4.0	0.2	-17.0	0.4	4.0
Nc1ccc(N(CCO)CCO)cc1	3.4	0.1	100.2*	5.2	0.6	2.2
Cc1ccc2c(CN3CCN(c4ccc(Cl)c(Cl)c4)CC3)cc(=O)oc2c1	2.0	6.1	17.5	-1.3	0.1	-18.2
CCOC(=O)c1ccc(NC(=O)C2CCN(S(=O)(=O)c3ccccc3)CC2)cc1	11.4	3.4	0.5	17.2	0.5	-20.4
Cc1[nH]c2ccccc2c1C(=O)CN1C(=O)NC(C)(c2ccc(Cl)cc2Cl)C1=O (stereo not drawn)	6.3	27.1*	7.5	11.9	10.9	19.3
CCN1CCN(CCCN(Cc2ccco2)C(=S)Nc2cccc(Cl)c2C)CC1	-11.3	-8.2	-0.1	-6.1	0.0	18.0
SMILES	M1 PAM	M1 ag	CHO-K1 Ca antag	M1 PAM parental	CHO-K1 Ca ag	CHRM1 antagonist
CCO[C@@H]1OC(C(=O)NCc2ccccc2)=C[C@H](c2ccc3c(c2)OCO3)[C@H]1CCCO	-8.1	-9.6	5.7	-8.6	0.0	10.1
CCc1nnc(NC(=O)CCC(=O)N2CCCC2)s1	2.1	-3.4	-2.4	15.5	0.1	-2.6
C=C1C(C(=O)Nc2ccc(OC)cc2)C1C(=O)Nc1ccc(OC)cc1 (stereo not drawn)	-4.1	-2.6	1.2	-13.3	0.0	25.1*
CCCN(CC(=O)Nc1ccc(F)c(F)c1F)C(=O)C1=COCCO1	5.2	-1.3	-0.3	3.5	0.9	-0.9
COc1nc(-c2ccccc2)ccc1-c1noc(C)n1	6.2	-4.6	27.6*	1.2	0.0	2.8
CC(C)(C)c1ccc(S(=O)(=O)N2CCSC2)cc1	-26.3	-14.8	11.4	-2.4	0.6	39.1*
O=C(COc1ncnc2ccccc12)Nc1cc([N+](=O)[O-])ccc1F	4.2	-0.5	3.3	6.2	16.5*	-4.8
Cc1ccc(NC(=O)CSc2ncn[nH]2)cc1	-5.4	-6.7	10.7	6.6	18.7*	2.9
COc1ccc(C(CNc2ccc(S(=O)(=O)N3CCN(C)CC3)cc2[N+](=O)[O-])N(C)C)cc1 (stereo not drawn)	3.9	-5.8	-4.0	4.6	1.2	-5.3
CN(C)C1=NC[C@H](Cc2ccccc2)N1CCCC1CCCCC1	-21.9	-1.9	-5.6	16.4	10.6	30.9*
Cc1cc2c3c([nH]c2cc1S(=O)(=O)NCc1ccc(CN2CCCCCC2)o1)CCCC3=O	-21.0	-4.6	-10.8	7.3	-0.8	84.6*
O=C(NCCc1ccccc1)C(=O)NC1CCCCC1	4.2	-2.6	-15.1	-5.5	-0.1	-30.8
CCCOc1c(Br)cc(C(=O)OCc2cc(=O)n3ccsc3n2)cc1OC	-4.8	-2.2	1.5	0.2	0.0	9.3
CC(=O)c1c(C)[nH]c(C(=O)COc2cc(C)ccc2C(C)C)c1C	-10.0	1.2	23.6	-2.4	7.8	36.3*
FC(F)(F)c1ccccc1Cc1c(-c2ccc(Cl)cc2)nc2c3ccccc3ccn12	.	.	5.2	-12.3	0.4	.
CC(=O)c1cccc(CN2CCN(Cc3ccc(C)cc3)C(CCO)C2)c1 (stereo not drawn)	-19.6	-9.1	-11.1	9.8	1.4	40.2*
O=C(NCCCn1ccnc1)C1c2ccccc2Oc2ccccc21	-25.3	-6.5	12.7	18.6	-0.1	23.6*
Cc1ccc2nc(-c3ccc(F)cc3)c(Cc3cccc(Cl)c3)n2c1	-5.7	-6.6	32.0*	-9.2	-0.6	13.8

Assay outcomes: PubChem, The Scripps Research Institute Molecular Screening Center
